The AC50 is the concentration at which the activity in the assay is half-maximal.

Active and inactive are the calls of the source. The calls were made as follows: active = hit-call score of the fitted dose curve at least 0.9, where 1 is the maximum; inactive = score below 0.9.

Read-out in the experiment: catalase (CAT), CAT (gene 847)
The experiment in a line: LTEA_HepaRG_CAT: Life Technologies and Expression Analysis (LTEA) Assay for catalase (CAT) using HepaRG (AID 2283452).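 As to AC50: TaqMan qRT-PCR signal normalized to ACTB GAPDH and POLR2A housekeeping genes.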 As to conditions: mRNA level, 48 h; actives raise or lower the signal. As to the method: LTEA_HepaRG is a cell based, multiplexed-readout assay that uses HepaRG, a human liver cell line, with measurements taken at 48 hours after chemical dosing on a 96-well plate.LTEA_HepaRG_CAT is one of 102 assay component(s) measured in the LTEA HepaRG cell culture assay. It is a marker of Oxidative Stress.Data from the assay component LTEA_HepaRG_CAT was analyzed into 1 endpoint. This assay endpoint, LTEA_HepaRG_CAT, was analyzed with bidirectional fitting relative to DMSO as the negative control and baseline of activity. Using a type of inducible reporter, measures of mRNA induction for gain or loss-of-signal activity can be used to understand regulation of transcription factor activity. To generalize the intended target to other relatable targets, this assay endpoint is annotated to the catalase intended target family, where the subfamily is oxidative stress.
A total of 1060 chemcials from the ToxCast library were tested in eight-point concentration-response experiments. Cell culture and cytotoxicity assays were conducted at Thermo Fisher Scientific's Custom Services facility (Madison, WI). A single lot of human HepaRG cells (Thermo Fisher Scientific, Frederick, MD) was used for the cell culture experiments. 96-well format collagen type I coated plates of human HepaRG cells were prepared using established methods. Briefly, cryopreserved HepaRG cells were thawed, plated at a density of approximately 100,000 cells/well in HepaRG Thaw, Plate, and General Purpose media (HPRG770, Thermo Fisher Scientific), and incubated for 48 hours. 0.5% DMSO was selected as vehicle control to balance the requisite need of DMSO in HepaRG cultures to maintain differentiation (for example, baseline metabolism, proportions of hepatocytes vs. cholangiocytes), while enabling further hepatic receptor pathway activation (for example, PXR and CAR) in response to chemical exposure. 48 hours after plating, the culture medium was replaced with HepaRG Serum-Free Incudtion Media. Cells were exposed to each test chemical in duplicate and maintained in CO2 incubators for another 48 hours. Chemical plates were thawed to room temperature and 200x concentrations of treatment groups were prepared. 8-point conentration-reponse curves were made with the highest exposure at 100 uM, followed by half-log dilutions, all in 0.5% DMSO. Each test plate contained variouse controls, induction positive controls (1mM phenobarbital), cytotoxicity positive controls ([…] aflatoxin B1), vehicle controls (0.5% DMSO), and total lysis controls (0.5% DMSO). Cell morphology images were taken using an Essen IncuCyte FLR automated microscope, with six 96-well plates imaged in about 24 minutes. Images were captured and exported and JPEG files. Spent culture media was transfered to black-well plates for the LDH assay, and remaining media was sorted at -80 C for later use. Cells were treated with RLT buffer and frozen until shipped for gene expression analysis. Total RNA was isolated from the cell suspension in 75 uL of Buffer RLT (Qiagen, Germantown, MD 20874) by Quintiles/Expression Analysis (Durham, NC) using a custom isolation procedure. Total RNA from each plate well was transferred to a preamplification plate. Fluidigm's 96.96 Dynamic ArrayTM (Fluidigm, Amsterdam, the Netherlands) technology was used for gene expression analyses by quantitative reverse transcription polymerase chain reaction (qRT-PCR, performed by Quintiles/Expression Analysis, Durham, NC)89. Standard TaqManTM Assays (Applied Biosystems/ThermoFisher Scientific, Foster City, CA) were used to assess the expression of 93 genes selected based on their selectivity and sensitivity to important hepatic receptors known to be modulated by environmental chemicals; importance in human hepatocyte functionality; and hepatotoxicity. […]
In the case of `CCOP(=O)(OCC)Oc1nc(Cl)c(Cl)cc1Cl`, the concentration at half-maximal activity (AC50) was 91.1 µM (active). With `CC1(C)CON(Cc2ccccc2Cl)C1=O`, the result was inactive. In the case of `Nc1cnn(-c2ccccc2)c(=O)c1Cl`, the outcome was inactive. With `CNC(=O)N(C)c1nnc(C(C)(C)C)s1`, the compound was classed as inactive. As for `CC(C)Nc1nc(Cl)nc(NC(C)C)n1`, the concentration at half-maximal activity (AC50) was 16.8 µM (active). On to `CC1(C)CCC(=Cc2ccc(Cl)cc2)C1(O)Cn1cncn1` (stereo not given), for which the result was inactive.

With `O=c1n(Cl)c(=O)n(Cl)c(=O)n1Cl`, the call was inactive. For the compound `N#Cc1c(Cl)cccc1Cl`, the outcome was inactive. Regarding `CSC(=O)c1c(C(F)F)nc(C(F)(F)F)c(C(=O)SC)c1CC(C)C`, the compound was classed as inactive. Consider `Cc1nc(N(C)C)nc(OC(=O)N(C)C)c1C`, for which the outcome was inactive. Turning to `Nc1c(Cl)c(F)nc(OCC(=O)O)c1Cl`, the outcome was inactive. The same measure, in the same setting: the same measure for `COC(=O)NS(=O)(=O)c1ccc(N)cc1`: “inactive”; for `CS(=O)(=O)c1cc(C(F)(F)F)ccc1C(=O)c1cnoc1C1CC1`: “inactive”. On to `CCCC(=NOCC)C1=C(O)CC(CC(C)SCC)CC1=O` (stereo not given), for which the outcome was inactive. In the case of `CN=C=S`, the compound was called inactive. Regarding `CCN(CC)C(=O)C(C)Oc1cccc2ccccc12` (stereo not given), the AC50 was 81.2 µM (active).

Regarding `COc1cc(Cl)c(OC)cc1Cl`, the outcome was inactive.

As to `O=C(Nc1ccccc1-c1ccc(Cl)cc1)c1cccnc1Cl`, the compound was called inactive. With `Cc1cnc(C2=NC(C)(C(C)C)C(=O)N2)c(C(=O)O)c1` (stereo not given), the result was inactive.

For the compound `O=C1C2CC=CCC2C(=O)N1SC(Cl)(Cl)Cl` (stereo not given), the result was inactive. Consider `O=C(O)c1c(Cl)ccc2cc(Cl)cnc12`, for which the compound was classed as inactive.

For `CC(C)Oc1cccc(NC(=O)c2ccccc2C(F)(F)F)c1`, the result was inactive. Turning to `COP(=O)(OC)O/C(C)=C/C(=O)N(C)C`, the result was inactive.

In the case of `CCNP(=S)(OC)O/C(C)=C/C(=O)OC(C)C` (stereo not given), the compound was classed as inactive. As for `CC(C)N1C(=O)N(c2ccccc2)CSC1=NC(C)(C)C`, the AC50 was 75.4 µM (active). With `CC(C)NC(=O)N1CC(=O)N(c2cc(Cl)cc(Cl)c2)C1=O`, the half-maximal activity concentration (AC50) was 13.3 µM (active). Turning to `COCC(C)N(C(=O)CCl)c1c(C)csc1C` (stereo not given), the result was inactive. With `CCCCC(O)(Cn1cncn1)c1ccc(Cl)cc1Cl` (stereo not given), the AC50 was 73 µM (active). As for `CCOc1cc(C(C)(C)C)ccc1C1COC(c2c(F)cccc2F)=N1` (stereo not given), the compound was called inactive.

Consider `CN/C(=N\[N+](=O)[O-])NCc1cnc(Cl)s1`, for which the result was inactive. As to `Cn1c(-c2ccccc2)cc(-c2ccccc2)[n+]1C`, the AC50 is 21.9 µM (active). Consider `Clc1nc(Cl)nc(Nc2ccccc2Cl)n1`, for which the outcome was inactive. In the case of `CC1(C)C(C(=O)OC(C#N)c2cccc(Oc3ccccc3)c2)C1(C)C` (stereo not given), the compound was called inactive. On the same count and under the same terms, under `N#CN=C1SCCN1Cc1ccc(Cl)nc1` stands “inactive”; under `CNC(=O)Oc1cccc2ccccc12`, “inactive”; under `CC(C)C1(C)N=C(c2ncccc2C(=O)O)NC1=O` (stereo not given), “inactive”. The same measure, in the same setting: the same measure for `COc1ccc(-c2ccccc2)cc1NNC(=O)OC(C)C`: “inactive”. For `N#Cc1c[nH]cc1-c1cccc2c1OC(F)(F)O2`, the AC50 was 74.9 µM (active). Turning to `Clc1cccc(C(Cl)(Cl)Cl)n1`, the call was inactive. `COP(=S)(OC)Oc1ccc([N+](=O)[O-])c(C)c1`: the result was inactive.

The values above are taken from PubChem BioAssay (EPA / NIEHS).
